# System: H9c2
# Assay: protection of cardiomyocytes from stress damage, SAR follow-up, cell-based, panel, H9c2 and HL-1, ATP luminescence, set 2 (AID 651871);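 also: cells exposed to stressor for 2 h before ATP readout; reference of the scale not given here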
# Conditions: H9c2/HL-1 cardiomyocytes, H2O2 oxidative stress, with H2O2, run 2, at 39.5 µM (top of the series)
smiles,measurement,value
COc1ccc2c(c1OC)C(=O)N1c3ccccc3C(=O)N(Cc3cccc(Cl)c3Cl)C21 (stereo unspecified),activity (protection/inhibition),48.1%

# — PubChem BioAssay AID651871 (Sanford-Burnham Center for Chemical Genomics, 2012)
